Our source for the growth values is PubChem BioAssay (NCI).

This is part of a sample that, as a whole, favours compounds with a hit. Of some 83,000 tested, about 20% had one in any assay.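 Negative percent growth values reflect cell death: -40 means 40% of the cells present at the start died, and -100 means all died.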 Activity calls are given as the source filed them. How the source made its calls: active means growth percent below 10; inactive means the rest.

One experiment concerns HOP-92 NSCLC. Kind of experiment: NCI-60 one-dose screen, 48 h (100 = growth as untreated, 0 = no growth, -100 = all killed). The following applies: 10 µM.
On to `O=c1oc2ccc(-c3ccc(F)cc3F)cc2c(=O)n1-c1ccc(F)c(Cl)c1`, for which the growth was -22% (active).

Consider `O=C(c1ccc(O)cc1)C1[C@H](c2ccccc2Br)[C@@H](c2ccccc2)NC12C(=O)Nc1ccc(Br)cc12` (some centres undefined), for which the growth was 53.3% (inactive).

As to `O=C(Nc1cccc(-c2cn(-c3ccc4oc(=O)ccc4c3)nn2)c1)Nc1cc(C(F)(F)F)cc(C(F)(F)F)c1`, the growth is -28.1% (active).

As to `O=C1N/C(=N\c2nccs2)S/C1=C\c1cccs1`, the growth is 68% (inactive).

Take `COc1ccc2[nH]c(O)c(N=NC(=O)COc3ccc(NC(=O)Nc4ccc(Cl)cc4)cc3)c2c1`: the growth was -32.5% (active).

Turning to `COc1ccc(OC)c(-c2cc(-c3c[nH]c4ccccc34)nc(N)c2C#N)c1`, the growth is -36.8% (active).

As to `N#Cc1ccc(-c2nn(-c3ccc(C(=O)O)cc3)cc2CNc2ccc(Oc3ccccc3)cc2)cc1`, the growth was 38.8% (inactive).

Consider `N#Cc1ccc(-c2nn(-c3ccc(C(=O)O)cc3)cc2CNc2cc(Cl)cc(C(F)(F)F)c2)cc1`, for which the growth is -26.6% (active).

Consider `CO[C@@H]1CSS[C@H]1Cn1nc(-c2ccc(Oc3ccccc3)cc2)c2c(N)ncnc21`, for which the growth was 57.9% (inactive).

Consider `Cc1ccn2c(C(=O)c3ccc(Br)cc3)cc(-c3cc(-c4ccc(N(C)C)cc4)c(C#N)c(N)n3)c2c1`, for which the growth was 31.2% (inactive).

`O=c1c2ccccc2nc(COc2ccccc2)n1/N=C/c1ccc(F)cc1`: the growth was 100% (inactive).

As for `Nc1nc(Nc2ccc(Cl)cc2)nn1Cc1cccc(Br)c1`, the growth is -9.09% (active).

With `CC(C)CCSc1nc(NC2CC2)c(C#N)c(-c2ccc(C(C)C)cc2)n1`, the growth is 114% (inactive).

As to `COc1cccc(-c2ccc(/C=N/NC(=O)c3[nH]c4ccc(Br)cc4c3-c3ccccc3)o2)c1`, the growth is 54.4% (inactive).

On to `COc1ccc2nc(Cl)c(-c3cc(-c4ccccc4)nc(=O)[nH]3)cc2c1`, for which the growth is 55.2% (inactive).

As for `COc1cc2c(c(OC)c1OC)C(=O)CC(c1cccc(NC(=O)c3cccc(N)c3)c1)O2` (centres undefined), the growth is 74% (inactive).

In the case of `COc1ccc(-c2nc(S(=O)(=O)c3ccccc3)c(S(C)(=O)=O)o2)cc1`, the growth is -60.8% (active).

Consider `CN1CCN(c2ccc(C(=O)/C=C/c3ccc(C#N)cc3)cc2)CC1`, for which the growth is 77.2% (inactive).

With `O=C(NO)c1ccc(Cn2ccc3c(NCc4ccccc4)ncnc32)cc1`, the growth was -19% (active).

Take `O=C(O)CCCCCCCCCCN1C(=O)/C(=C/c2cnc(-c3ccccc3)s2)SC1=S`: the growth is 52.1% (inactive).

For `Cc1cc(=O)oc2cc(OCCCCOc3ccc(/C=C/C(=O)Nc4ccccc4[N+](=O)[O-])cc3)ccc12`, the growth is 130% (inactive).

Take `CCOC(=O)CNC(=O)CN(Cc1ccccc1)C(=O)[C@@]1(C)CCC[C@]2(C)[C@H]3CC4C(C(C)C)=C[C@]3(CC[C@H]21)[C@@H]1C(=O)CCC(=O)[C@H]41`: the growth was 80.5% (inactive).

On to `Cc1ccc(-c2cc(-c3cc4ccccc4nc3Cl)[nH]c(=O)n2)cc1`, for which the growth was 5.62% (active).

On to `COc1ccc2cc([C@H](C)C(=O)NCc3ccccc3)ccc2c1`, for which the growth was 104% (inactive).

Regarding `COc1cc(Cn2c(C(F)(F)F)cc3c(Cl)ncnc32)ccn1`, the growth is 49.1% (inactive).

Consider `CN(C)c1cccc2c(S(=O)(=O)Nc3cccc(-c4csc(NC(=O)CCCCCN5CCN(c6cc7c(cc6F)C(=O)N(C6CCC(=O)NC6=O)C7=O)CC5)n4)c3)cccc12` (centres undefined), for which the growth was 56.6% (inactive).

On to `COc1ccc(-c2nc(S(=O)(=O)c3ccc(C)cc3)c(S(=O)(=O)CC(=O)N(C)Cc3ccccc3)o2)cc1`, for which the growth is 27.2% (inactive).

On to `COc1ccc(C=CC(=O)c2ccc(-n3c(C)nc4c(cnn4-c4ccccc4)c3=O)cc2)cc1`, for which the growth was 97.3% (inactive).

Consider `O=S(=O)(Nc1ncccn1)c1ccc(-n2c(-c3ccc(Br)cc3)nc(-c3ccccc3)c2-c2ccccc2)cc1`, for which the growth is 11.4% (inactive).

As to `COc1cc(/C=C/C(=O)c2ccc(NC(=O)CSc3nnc(-c4c[nH]c5ccccc45)n3-c3ccccc3)cc2)cc(OC)c1OC`, the growth is 105% (inactive).

Regarding `CCCn1c(=O)c2[nH]c(-c3ccc(OCc4nc5ccccc5[nH]4)cc3)nc2n(CCC)c1=O`, the growth is -6.45% (active).

Regarding `Cc1ccc2nc(COc3ccc(C(=O)NNC(=S)NC(=O)c4ccccc4)cc3)[nH]c2c1`, the growth was 80.6% (inactive).

In the case of `COc1nccnc1NS(=O)(=O)c1ccc(NC2=C(Cl)C(=O)c3nc(C)ccc3C2=O)cc1`, the growth was 116% (inactive).

For `N#Cc1c(NC(=O)c2ccc(C(O)(C(F)(F)F)C(F)(F)F)cc2)sc2c1CCC(=O)C2`, the growth was -55.7% (active).

In the case of `O=C(Cn1nc(-c2ccccc2)ccc1=O)NNC(=S)NC1CCCCC1`, the growth was 116% (inactive).

For the compound `O=C(/C=C/Nc1ccccc1)c1ccc2c(c1)Nc1ccccc1S2`, the growth was 98.7% (inactive).

`CC1(c2ccccc2)NC(=O)N(CC(=O)Nc2ccc(C(=O)/C=C/c3ccc(Br)cc3)cc2)C1=O` (centres undefined): the growth is 25.1% (inactive).

A further experiment has as its system NCI-H522 lung. Described as above. Particulars: 10 µM.
Turning to `O=c1oc2ccc(-c3ccc(F)cc3F)cc2c(=O)n1-c1ccc(F)c(Cl)c1`, the growth is -17.7% (active).

`O=C(c1ccc(O)cc1)C1[C@H](c2ccccc2Br)[C@@H](c2ccccc2)NC12C(=O)Nc1ccc(Br)cc12` (some centres undefined): the growth was 0.143% (active).

Regarding `O=C(Nc1cccc(-c2cn(-c3ccc4oc(=O)ccc4c3)nn2)c1)Nc1cc(C(F)(F)F)cc(C(F)(F)F)c1`, the growth was 21.8% (inactive).

With `O=C1N/C(=N\c2nccs2)S/C1=C\c1cccs1`, the growth is 21.2% (inactive).

Turning to `COc1ccc2[nH]c(O)c(N=NC(=O)COc3ccc(NC(=O)Nc4ccc(Cl)cc4)cc3)c2c1`, the growth was 26.7% (inactive).

For `COc1ccc(OC)c(-c2cc(-c3c[nH]c4ccccc34)nc(N)c2C#N)c1`, the growth is -5.53% (active).

Regarding `N#Cc1ccc(-c2nn(-c3ccc(C(=O)O)cc3)cc2CNc2ccc(Oc3ccccc3)cc2)cc1`, the growth is 66.8% (inactive).

Take `N#Cc1ccc(-c2nn(-c3ccc(C(=O)O)cc3)cc2CNc2cc(Cl)cc(C(F)(F)F)c2)cc1`: the growth was 19.5% (inactive).

Turning to `CO[C@@H]1CSS[C@H]1Cn1nc(-c2ccc(Oc3ccccc3)cc2)c2c(N)ncnc21`, the growth was 17.3% (inactive).

On to `Cc1ccn2c(C(=O)c3ccc(Br)cc3)cc(-c3cc(-c4ccc(N(C)C)cc4)c(C#N)c(N)n3)c2c1`, for which the growth is 45.3% (inactive).

In the case of `O=c1c2ccccc2nc(COc2ccccc2)n1/N=C/c1ccc(F)cc1`, the growth is 81.8% (inactive).

`Nc1nc(Nc2ccc(Cl)cc2)nn1Cc1cccc(Br)c1`: the growth is 27.6% (inactive).

As for `CC(C)CCSc1nc(NC2CC2)c(C#N)c(-c2ccc(C(C)C)cc2)n1`, the growth was 90.7% (inactive).

Regarding `COc1cccc(-c2ccc(/C=N/NC(=O)c3[nH]c4ccc(Br)cc4c3-c3ccccc3)o2)c1`, the growth was -42.8% (active).

For the compound `COc1ccc2nc(Cl)c(-c3cc(-c4ccccc4)nc(=O)[nH]3)cc2c1`, the growth was 66.9% (inactive).

`COc1cc2c(c(OC)c1OC)C(=O)CC(c1cccc(NC(=O)c3cccc(N)c3)c1)O2` (centres undefined): the growth is 61% (inactive).

For `COc1ccc(-c2nc(S(=O)(=O)c3ccccc3)c(S(C)(=O)=O)o2)cc1`, the growth is -97.2% (active).

On to `CN1CCN(c2ccc(C(=O)/C=C/c3ccc(C#N)cc3)cc2)CC1`, for which the growth was 81.5% (inactive).

With `O=C(NO)c1ccc(Cn2ccc3c(NCc4ccccc4)ncnc32)cc1`, the growth is -51.5% (active).

Take `O=C(O)CCCCCCCCCCN1C(=O)/C(=C/c2cnc(-c3ccccc3)s2)SC1=S`: the growth is 38.2% (inactive).

With `Cc1cc(=O)oc2cc(OCCCCOc3ccc(/C=C/C(=O)Nc4ccccc4[N+](=O)[O-])cc3)ccc12`, the growth is 105% (inactive).

As for `CCOC(=O)CNC(=O)CN(Cc1ccccc1)C(=O)[C@@]1(C)CCC[C@]2(C)[C@H]3CC4C(C(C)C)=C[C@]3(CC[C@H]21)[C@@H]1C(=O)CCC(=O)[C@H]41`, the growth was 36.7% (inactive).

As to `Cc1ccc(-c2cc(-c3cc4ccccc4nc3Cl)[nH]c(=O)n2)cc1`, the growth was -11.7% (active).

Take `COc1ccc2cc([C@H](C)C(=O)NCc3ccccc3)ccc2c1`: the growth was -5.33% (active).

In the case of `COc1cc(Cn2c(C(F)(F)F)cc3c(Cl)ncnc32)ccn1`, the growth is 56% (inactive).

Turning to `CN(C)c1cccc2c(S(=O)(=O)Nc3cccc(-c4csc(NC(=O)CCCCCN5CCN(c6cc7c(cc6F)C(=O)N(C6CCC(=O)NC6=O)C7=O)CC5)n4)c3)cccc12` (centres undefined), the growth is 85.6% (inactive).

Take `COc1ccc(-c2nc(S(=O)(=O)c3ccc(C)cc3)c(S(=O)(=O)CC(=O)N(C)Cc3ccccc3)o2)cc1`: the growth is -1.9% (active).

On to `COc1ccc(C=CC(=O)c2ccc(-n3c(C)nc4c(cnn4-c4ccccc4)c3=O)cc2)cc1`, for which the growth was 57.4% (inactive).

Turning to `O=S(=O)(Nc1ncccn1)c1ccc(-n2c(-c3ccc(Br)cc3)nc(-c3ccccc3)c2-c2ccccc2)cc1`, the growth is 74.5% (inactive).

`COc1cc(/C=C/C(=O)c2ccc(NC(=O)CSc3nnc(-c4c[nH]c5ccccc45)n3-c3ccccc3)cc2)cc(OC)c1OC`: the growth was 90.5% (inactive).

With `CCCn1c(=O)c2[nH]c(-c3ccc(OCc4nc5ccccc5[nH]4)cc3)nc2n(CCC)c1=O`, the growth was 20.9% (inactive).

Consider `Cc1ccc2nc(COc3ccc(C(=O)NNC(=S)NC(=O)c4ccccc4)cc3)[nH]c2c1`, for which the growth was 60.5% (inactive).

In the case of `COc1nccnc1NS(=O)(=O)c1ccc(NC2=C(Cl)C(=O)c3nc(C)ccc3C2=O)cc1`, the growth was 88% (inactive).

For `N#Cc1c(NC(=O)c2ccc(C(O)(C(F)(F)F)C(F)(F)F)cc2)sc2c1CCC(=O)C2`, the growth is -71.2% (active).

Take `O=C(Cn1nc(-c2ccccc2)ccc1=O)NNC(=S)NC1CCCCC1`: the growth is 104% (inactive).

Regarding `O=C(/C=C/Nc1ccccc1)c1ccc2c(c1)Nc1ccccc1S2`, the growth is 61.4% (inactive).

Turning to `CC1(c2ccccc2)NC(=O)N(CC(=O)Nc2ccc(C(=O)/C=C/c3ccc(Br)cc3)cc2)C1=O` (centres undefined), the growth is 64.3% (inactive).
